These results are taken from PubChem BioAssay (EPA / NIEHS).

A word on the AC50: it is the concentration giving half of the maximal activity seen.

Test [1] is described as follows: ATG_CRE_CIS: Attagene CIS-FACTORIAL HepG2 Assay for human cAMP Responsive Element (CRE) binding protein 3 (AID 2282926). The following applies: HepG2 CRE cis-reporter, Attagene multiplexed mRNA; actives raise or lower the signal. A digest of the protocol:
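Capillary electrophoresis of 6-FAM-labelled, HpaI-digested PCR products quantified reporter transcripts. These came from HepG2 transiently transfected with cis-element reporters and exposed to test chemicals for 24 hours, with DMSO defining baseline activity.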

Test [2] concerns the target Aryl hydrocarbon receptor (Homo sapiens) (UniProt P35869). Description: ATG_Ahr_CIS: Attagene CIS-FACTORIAL HepG2 Assay for human Aryl Hydrocarbon Receptor (Ahr) (AID 2282930). The following applies: HepG2 AhR cis-factorial reporter transcription; actives raise or lower the signal. A digest of the protocol:
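Values derive from bidirectional fitting against DMSO negative control. Underlying signal: cis-element reporter mRNA in transiently transfected HepG2, harvested 24 h post-dose and measured by RT-PCR plus capillary electrophoresis.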

The nature of test [3]: ATG_E_Box_CIS: Attagene CIS-FACTORIAL HepG2 Assay for human Enhancer Box (E-box) (AID 2282936). Conditions: HepG2 E-box cis-reporter transcription, actives raise or lower the signal. A digest of the protocol:
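Endogenous transcription factor activity was sensed in human HepG2 liver cells through transfected cis-promoter reporter units. After 24 h of dosing, total RNA was reverse-transcribed and reporter cDNA resolved by capillary electrophoresis.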

Test [4] in a line: ATG_M_19_CIS: Attagene CIS-FACTORIAL HepG2 Assay for M19 Transcription Factor (Internal Marker) (AID 2282939). Conditions: HepG2 Attagene CIS-FACTORIAL M19 internal marker reporter; actives raise or lower the signal. Put shortly:
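Background-control endpoint from a multiplexed HepG2 reporter panel. Cells carrying cis-regulated reporter constructs are treated 24 h, then reporter transcripts are amplified, fluorescently labelled and sized by capillary electrophoresis. DMSO defines baseline.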

Test [5] can be described thus: ATG_GLI_CIS: Attagene CIS-FACTORIAL HepG2 Assay for human Zinc Finger Protein GLI1 (AID 2282945). The following applies: HepG2, Attagene cis-factorial reporter mRNA, GLI element; actives raise or lower the signal. A digest of the protocol:
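HepG2 cells transiently transfected with cis-promoter multiplexed reporter units report endogenous transcription factor activity. After 24 h chemical exposure, reporter mRNA was quantified by RT-PCR, 6-FAM labelling, HpaI digestion and capillary electrophoresis, with bidirectional fitting against DMSO.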

A short description of test [6]: ATG_M_06_CIS: Attagene CIS-FACTORIAL HepG2 Assay for M06 Transcription Factor (Internal Marker) (AID 2282950). Conditions: HepG2 Attagene CIS-FACTORIAL M06 internal marker reporter; actives raise or lower the signal. A digest of the protocol: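 Steps: transfect HepG2 with multiplexed cis-element reporter constructs; dose chemical 24 h; extract RNA with DNase treatment; reverse-transcribe, PCR-amplify, 6-FAM label, HpaI digest; separate fragments by capillary electrophoresis. Activity fitted both directions versus DMSO.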

Test [7] concerns the target Hypoxia-inducible factor 1-alpha (Homo sapiens) (UniProt Q16665). Kind of test: ATG_HIF1a_CIS: Attagene CIS-FACTORIAL HepG2 Assay for human Hypoxia Inducible Factor 1 (HIF1A) (AID 2282951). The following applies: HepG2 Attagene cis-factorial HIF1a reporter transcription; actives raise or lower the signal. Put shortly:
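HepG2, transient cis-reporter library, 24 h dosing. RNA → RT (oligo dT) → PCR → 6-FAM primer extension → HpaI → CE. Bidirectional curve fit vs DMSO.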

For test [8], the target named is Hepatocyte nuclear factor 6 (Homo sapiens) (UniProt Q9UBC0). Description: ATG_HNF6_CIS: Attagene CIS-FACTORIAL HepG2 Assay for human Hepatocyte Nuclear Factor 6 (HNF6) (AID 2282952). The following applies: HepG2 Attagene cis-factorial HNF6 reporter transcription; actives raise or lower the signal. A digest of the protocol: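 Activity values derive from bidirectional fitting against DMSO of reporter mRNA levels, measured by capillary electrophoresis of labelled RT-PCR products from HepG2 cells exposed 24 h.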
Hepatocyte nuclear factor 6 (Homo sapiens), sequence (Q9UBC0 whole entry, looked up): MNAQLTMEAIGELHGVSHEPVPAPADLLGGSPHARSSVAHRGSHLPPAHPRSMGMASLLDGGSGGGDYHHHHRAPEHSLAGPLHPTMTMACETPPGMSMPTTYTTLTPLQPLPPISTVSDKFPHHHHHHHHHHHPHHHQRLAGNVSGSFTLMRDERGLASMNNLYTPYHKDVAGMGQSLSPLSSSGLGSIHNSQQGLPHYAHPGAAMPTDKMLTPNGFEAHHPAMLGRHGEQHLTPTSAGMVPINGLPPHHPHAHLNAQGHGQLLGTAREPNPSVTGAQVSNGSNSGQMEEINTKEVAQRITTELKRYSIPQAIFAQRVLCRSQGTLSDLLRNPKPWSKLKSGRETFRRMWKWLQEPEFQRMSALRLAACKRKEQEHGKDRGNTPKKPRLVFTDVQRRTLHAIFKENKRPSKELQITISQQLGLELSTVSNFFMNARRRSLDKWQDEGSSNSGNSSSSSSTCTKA

The nature of test [9]: ATG_TA_CIS: Attagene CIS-FACTORIAL HepG2 Assay for human TA Basal Promoter (AID 2282964). The following applies: HepG2 Attagene CIS-factorial TA basal promoter reporter; actives raise or lower the signal. Put shortly:
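Steps: transfect HepG2 with MRTUs; dose 24 h; isolate RNA, DNase-treat, reverse-transcribe; PCR and FAM-label reporter cDNA; digest with HpaI 2h at 37 C; run capillary electrophoresis. Activity fitted both directions against DMSO.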

The target of test [10] is X-box-binding protein 1 (Homo sapiens) (UniProt P17861). Kind of test: ATG_Xbp1_CIS: Attagene CIS-FACTORIAL HepG2 Assay for human X-box Binding Protein 1 (XBP1) (AID 2282972). The following applies: HepG2 XBP1 cis-element reporter, Attagene multiplex; actives raise or lower the signal. Put shortly:
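Changes in reporter transcript abundance, read by RT-PCR and capillary electrophoresis, reflect endogenous transcription factor activity. Transfected HepG2 cells received compound for 24 hours; DMSO defined baseline for bidirectional analysis.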

The target in test [11] is Nuclear respiratory factor 1 (Homo sapiens) (UniProt Q16656). Description: ATG_NRF1_CIS: Attagene CIS-FACTORIAL HepG2 Assay for human Nuclear Respiratory Factor 1 (NRF1) Orphan Gene (AID 2282987). Conditions: HepG2 NRF1 cis-element reporter, Attagene multiplex; actives raise or lower the signal. Put shortly: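 Human hepatoma HepG2 cells carrying transfected promoter-regulated reporter units were incubated with test chemicals for 24 h. Reporter transcripts were measured by RT-PCR plus capillary electrophoresis, and endpoints derived by bidirectional fitting with DMSO as baseline.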
Nuclear respiratory factor 1 (Homo sapiens), sequence (Q16656 whole entry, looked up): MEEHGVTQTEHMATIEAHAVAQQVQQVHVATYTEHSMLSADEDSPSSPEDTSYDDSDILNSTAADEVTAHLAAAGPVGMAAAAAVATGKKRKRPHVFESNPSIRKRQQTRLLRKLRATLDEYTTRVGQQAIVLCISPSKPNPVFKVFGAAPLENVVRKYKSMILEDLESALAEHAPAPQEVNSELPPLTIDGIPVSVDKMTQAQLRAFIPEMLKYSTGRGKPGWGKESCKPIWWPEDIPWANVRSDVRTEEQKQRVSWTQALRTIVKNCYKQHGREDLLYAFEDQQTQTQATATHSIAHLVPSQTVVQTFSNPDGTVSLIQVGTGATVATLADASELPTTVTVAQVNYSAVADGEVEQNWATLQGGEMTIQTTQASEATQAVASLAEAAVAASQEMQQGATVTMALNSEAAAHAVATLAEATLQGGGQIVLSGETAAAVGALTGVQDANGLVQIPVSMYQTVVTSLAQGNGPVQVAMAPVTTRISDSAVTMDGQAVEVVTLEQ

The target of test [12] is Myc proto-oncogene protein (Homo sapiens) (UniProt P01106). Description: ATG_Myc_CIS: Attagene CIS-FACTORIAL HepG2 Assay for human Myelocytomatosis (Myc) Proto-Oncogene Transcription Factor (AID 2282990). The following applies: HepG2, Attagene cis-reporter transcription factor activity; actives raise or lower the signal. Put shortly:
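Multiplexed cis-reporter transcription in HepG2 cells after 24 h chemical treatment. Reporter mRNA measured by RT-PCR and capillary electrophoresis fluorescence; activity fitted bidirectionally against DMSO control.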

The nature of test [13]: ATG_NRF2_ARE_CIS: Attagene CIS-FACTORIAL HepG2 Assay for human Nuclear Factor Erythroid 2 Related Factor 2 (NFR2) response to Antioxidant Response Elements (ARE) (AID 2282992). Conditions: HepG2 Attagene ARE/NRF2 reporter, transcription factor activity; actives raise or lower the signal. Put shortly: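 Using transiently transfected HepG2 cells exposed for 24 h, reporter mRNA levels were determined by RT-PCR with fluorescent primer extension and capillary electrophoresis, analysed for gain or loss of signal against DMSO.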

Test [14] in a line: ATG_Oct_MLP_CIS: Attagene CIS-FACTORIAL HepG2 Assay for human Octamer-Binding Transcription Factor (Oct) (AID 2282993). The following applies: HepG2 Attagene cis-factorial Oct reporter, mRNA; actives raise or lower the signal. A digest of the protocol: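 Multiplexed cis-reporter assay in human liver HepG2 cells, 24 h incubation. Reporter RNA amplified and labelled, then resolved by capillary electrophoresis; DMSO serves as negative control and baseline.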

For test [15], the target named is Cellular tumor antigen p53 (Homo sapiens) (UniProt P04637). Description: ATG_p53_CIS: Attagene CIS-FACTORIAL HepG2 Assay for human p53 Transcription Factor (AID 2282994). The following applies: HepG2 p53 cis-element reporter, Attagene mRNA; actives raise or lower the signal. Put shortly:
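In HepG2 cells, reporter transcription units under cis-regulatory promoters were transiently introduced. Following 24 h treatment, RNA was processed to labelled, digested cDNA fragments read by capillary electrophoresis; fitting was bidirectional versus DMSO.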

Test [16] concerns the target CCAAT/enhancer-binding protein beta (Homo sapiens) (UniProt P17676). Kind of test: ATG_C_EBP_CIS: Attagene CIS-FACTORIAL HepG2 Assay for human CCAAT/Enhancer Binding Protein (C/EBP) beta (AID 2282927). Conditions: HepG2 Attagene cis-factorial transcription factor reporter; actives raise or lower the signal. Put shortly:
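Following a 24 h incubation with test chemical, transfected HepG2 cells yielded RNA whose reporter transcripts were quantified by RT-PCR and fluorescent capillary electrophoresis, with DMSO serving as baseline for bidirectional fitting.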

Test [17] is described as follows: ATG_BRE_CIS: Attagene CIS-FACTORIAL HepG2 Assay for human Bone Morphogenetic Protein (BMP) Response Element (BRE) (AID 2282933). The following applies: HepG2 BMP response element reporter, Attagene transcription factor profiling; actives raise or lower the signal. Put shortly:
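Endogenous transcription factor activity at a BMP response element was monitored in transfected HepG2 cells 24 h after dosing. Fluorescent RT-PCR products were resolved by capillary electrophoresis, and activity was fitted in both directions versus DMSO.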

The target in test [18] is Heat shock factor protein 1 (Homo sapiens) (UniProt Q00613). Description: ATG_HSE_CIS: Attagene CIS-FACTORIAL HepG2 Assay for human Heat Shock Transcription Factor 1 (HSE) (AID 2282953). The following applies: HepG2 HSE cis-reporter, Attagene RNA transcription; actives raise or lower the signal. Put shortly: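 Cells were transfected with cis-element-driven reporter constructs, dosed for 24 h, then total RNA was reverse-transcribed and reporter cDNA amplified, FAM-labelled and digested with HpaI. Fragments were resolved by capillary electrophoresis; gain or loss was fitted against DMSO.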
Heat shock factor protein 1 (Homo sapiens), sequence (Q00613 whole entry, looked up, the tested form may be a part): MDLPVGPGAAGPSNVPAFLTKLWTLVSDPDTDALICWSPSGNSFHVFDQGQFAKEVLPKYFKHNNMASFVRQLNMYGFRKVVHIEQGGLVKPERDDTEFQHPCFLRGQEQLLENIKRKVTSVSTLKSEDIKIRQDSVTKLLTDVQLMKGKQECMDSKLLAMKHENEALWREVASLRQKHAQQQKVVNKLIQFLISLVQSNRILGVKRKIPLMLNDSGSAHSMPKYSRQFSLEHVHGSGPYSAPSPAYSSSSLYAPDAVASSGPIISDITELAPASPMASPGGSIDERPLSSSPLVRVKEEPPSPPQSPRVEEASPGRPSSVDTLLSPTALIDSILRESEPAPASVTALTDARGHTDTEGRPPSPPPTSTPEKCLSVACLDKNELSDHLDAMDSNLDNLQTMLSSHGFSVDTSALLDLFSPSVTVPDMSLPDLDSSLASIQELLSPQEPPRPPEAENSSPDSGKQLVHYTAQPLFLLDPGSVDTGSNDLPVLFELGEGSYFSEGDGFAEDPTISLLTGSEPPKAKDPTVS

The nature of test [19]: ATG_VDRE_CIS: Attagene CIS-FACTORIAL HepG2 Assay for human Vitamin D Receptor Element (VDRE) (AID 2282968). Conditions: HepG2 VDRE cis-reporter transcription, actives raise or lower the signal. Put shortly: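 Steps: transfect HepG2 with multiple reporter transcription units; dose chemicals 24 h; isolate RNA; RT-PCR; label with 6-FAM primer extension; HpaI digest; capillary electrophoresis. Curves fitted both directions against DMSO.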

The nature of test [20]: ATG_AP_1_CIS: Attagene CIS-FACTORIAL HepG2 Assay for human Activator Protein 1 (AP-1) (AID 2282931). Conditions: HepG2 Attagene cis-factorial AP-1 reporter mRNA; actives raise or lower the signal. A digest of the protocol: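 Fluorescence of labelled PCR fragments separated by capillary electrophoresis gives reporter mRNA levels. HepG2 with transfected cis-regulated reporter units, 24 h exposure; DMSO serves as baseline for bidirectional curve fits.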

Active and inactive are the calls of the source. How the source made its calls: active means hit-call score of the fitted dose curve at least 0.9, where 1 is the maximum; inactive means score below 0.9.

Myc proto-oncogene protein (Homo sapiens), sequence (P01106 whole entry, looked up): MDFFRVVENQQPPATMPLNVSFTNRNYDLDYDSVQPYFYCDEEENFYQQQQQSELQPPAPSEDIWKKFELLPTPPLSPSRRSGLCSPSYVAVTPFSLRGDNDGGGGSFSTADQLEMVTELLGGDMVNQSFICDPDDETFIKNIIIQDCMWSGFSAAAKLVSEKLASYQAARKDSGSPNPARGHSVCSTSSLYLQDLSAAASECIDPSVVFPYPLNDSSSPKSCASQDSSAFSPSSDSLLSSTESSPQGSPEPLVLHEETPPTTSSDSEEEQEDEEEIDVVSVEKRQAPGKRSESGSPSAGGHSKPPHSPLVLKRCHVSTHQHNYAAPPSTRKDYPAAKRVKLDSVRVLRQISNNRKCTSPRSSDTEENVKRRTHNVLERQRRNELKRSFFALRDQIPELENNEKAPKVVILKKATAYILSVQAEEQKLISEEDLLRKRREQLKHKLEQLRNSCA
Cellular tumor antigen p53 (Homo sapiens), sequence (P04637 whole entry, looked up, the tested form may be a part): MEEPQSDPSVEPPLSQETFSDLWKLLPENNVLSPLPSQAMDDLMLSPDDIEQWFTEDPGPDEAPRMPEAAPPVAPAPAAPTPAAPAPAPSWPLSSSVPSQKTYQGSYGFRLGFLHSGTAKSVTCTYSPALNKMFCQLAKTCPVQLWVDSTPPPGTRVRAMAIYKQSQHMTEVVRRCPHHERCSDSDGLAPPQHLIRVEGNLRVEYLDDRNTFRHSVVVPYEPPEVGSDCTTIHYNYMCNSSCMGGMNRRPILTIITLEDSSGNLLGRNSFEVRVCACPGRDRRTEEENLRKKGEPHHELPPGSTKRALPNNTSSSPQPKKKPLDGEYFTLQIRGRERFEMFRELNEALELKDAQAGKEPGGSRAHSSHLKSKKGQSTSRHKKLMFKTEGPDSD
X-box-binding protein 1 (Homo sapiens), sequence (P17861 whole entry, looked up): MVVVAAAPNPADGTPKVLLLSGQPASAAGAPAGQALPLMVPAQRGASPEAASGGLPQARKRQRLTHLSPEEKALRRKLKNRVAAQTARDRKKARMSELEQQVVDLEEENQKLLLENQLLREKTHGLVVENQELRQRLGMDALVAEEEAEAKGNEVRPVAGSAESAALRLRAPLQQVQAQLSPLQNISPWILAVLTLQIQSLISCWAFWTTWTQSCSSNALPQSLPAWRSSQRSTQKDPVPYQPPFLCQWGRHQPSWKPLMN
Hypoxia-inducible factor 1-alpha (Homo sapiens), sequence (Q16665 whole entry, looked up): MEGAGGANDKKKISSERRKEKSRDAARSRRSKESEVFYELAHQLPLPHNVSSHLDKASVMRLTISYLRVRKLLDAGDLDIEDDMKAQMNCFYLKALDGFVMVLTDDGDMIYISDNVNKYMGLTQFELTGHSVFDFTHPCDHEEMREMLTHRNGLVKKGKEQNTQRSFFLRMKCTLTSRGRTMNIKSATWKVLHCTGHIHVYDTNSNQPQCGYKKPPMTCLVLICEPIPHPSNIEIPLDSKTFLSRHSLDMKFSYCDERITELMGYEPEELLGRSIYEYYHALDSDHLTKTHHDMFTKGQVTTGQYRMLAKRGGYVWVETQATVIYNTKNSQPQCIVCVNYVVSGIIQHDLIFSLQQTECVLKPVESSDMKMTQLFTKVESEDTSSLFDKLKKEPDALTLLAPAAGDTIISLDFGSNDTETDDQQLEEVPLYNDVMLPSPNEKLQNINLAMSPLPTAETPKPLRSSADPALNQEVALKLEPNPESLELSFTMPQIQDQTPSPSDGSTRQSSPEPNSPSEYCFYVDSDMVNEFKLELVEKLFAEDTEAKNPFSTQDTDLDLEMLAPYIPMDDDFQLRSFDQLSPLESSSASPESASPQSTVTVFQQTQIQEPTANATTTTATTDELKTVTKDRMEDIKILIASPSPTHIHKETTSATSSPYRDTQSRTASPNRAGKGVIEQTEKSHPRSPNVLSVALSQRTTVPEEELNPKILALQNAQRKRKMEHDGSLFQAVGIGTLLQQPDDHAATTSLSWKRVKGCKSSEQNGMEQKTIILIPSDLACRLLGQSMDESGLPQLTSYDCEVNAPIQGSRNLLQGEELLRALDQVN
Aryl hydrocarbon receptor (Homo sapiens), sequence (P35869 whole entry, looked up): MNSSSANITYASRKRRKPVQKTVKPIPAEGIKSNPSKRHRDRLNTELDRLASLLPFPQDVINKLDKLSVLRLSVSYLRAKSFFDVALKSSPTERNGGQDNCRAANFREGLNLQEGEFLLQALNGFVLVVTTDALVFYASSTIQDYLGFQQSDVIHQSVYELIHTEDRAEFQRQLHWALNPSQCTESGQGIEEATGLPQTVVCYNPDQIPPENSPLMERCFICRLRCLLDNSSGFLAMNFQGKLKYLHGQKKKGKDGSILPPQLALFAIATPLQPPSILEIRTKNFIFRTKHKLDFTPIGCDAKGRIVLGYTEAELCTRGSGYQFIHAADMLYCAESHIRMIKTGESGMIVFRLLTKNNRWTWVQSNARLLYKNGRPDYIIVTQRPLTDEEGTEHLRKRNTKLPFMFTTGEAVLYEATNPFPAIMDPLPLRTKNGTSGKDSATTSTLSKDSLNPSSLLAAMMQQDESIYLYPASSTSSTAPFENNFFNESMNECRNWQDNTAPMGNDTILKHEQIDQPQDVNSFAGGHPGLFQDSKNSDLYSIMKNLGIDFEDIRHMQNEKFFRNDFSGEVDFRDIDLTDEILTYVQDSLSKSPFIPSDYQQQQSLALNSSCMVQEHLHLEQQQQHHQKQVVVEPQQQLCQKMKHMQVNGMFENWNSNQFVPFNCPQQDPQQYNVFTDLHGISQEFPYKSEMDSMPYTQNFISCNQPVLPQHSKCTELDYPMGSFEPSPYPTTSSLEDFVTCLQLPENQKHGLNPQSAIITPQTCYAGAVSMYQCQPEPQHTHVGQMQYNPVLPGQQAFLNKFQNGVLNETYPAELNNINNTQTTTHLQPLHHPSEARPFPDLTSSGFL
CCAAT/enhancer-binding protein beta (Homo sapiens), sequence (P17676 whole entry, looked up): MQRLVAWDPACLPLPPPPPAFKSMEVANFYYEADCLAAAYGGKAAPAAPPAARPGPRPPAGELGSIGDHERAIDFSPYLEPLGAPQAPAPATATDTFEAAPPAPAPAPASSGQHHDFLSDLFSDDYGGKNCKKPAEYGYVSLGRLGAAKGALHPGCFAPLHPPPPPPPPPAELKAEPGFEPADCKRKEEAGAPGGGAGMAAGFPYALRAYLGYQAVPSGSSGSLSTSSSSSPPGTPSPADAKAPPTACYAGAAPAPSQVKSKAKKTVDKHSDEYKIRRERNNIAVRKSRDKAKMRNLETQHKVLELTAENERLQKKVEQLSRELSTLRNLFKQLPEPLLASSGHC

On to `C=CCO`, for which the outcome in [1], in test [2], in [3], in test [4], in test [5] and in test [6] was inactive. In addition, the result in [7], in test [8], in [9], in test [10], in test [11] and in test [12] was inactive. Also, the call in test [13], in [14] and in test [15] was inactive.
In the case of `Nc1ccccc1C(=O)Oc1ccc2ccccc2c1`, the call in test [1], in test [16], in [3], in test [7], in [8] and in test [9] was inactive. Besides, the call in test [19], in test [10], in [12] and in test [15] was inactive. The AC50 in [17] is 161 µM (active); in test [4], 166 µM (active); in test [5] it was 70.9 µM (active); in [18] it was 27.7 µM (active); in test [11], 139 µM (active); in test [13], 31.7 µM (active). Also, the half-maximal activity concentration (AC50) in test [14] is 54.7 µM (active).
With `N#CC(c1ccccc1)c1ccccc1`, the outcome in test [1], in test [16], in [20], in test [3], in test [4] and in test [5] was inactive. The call in [6], in test [7], in test [8], in test [18], in test [9] and in [10] was inactive. For the same compound, the compound was called inactive in test [12], in [14] and in test [15]. Also, the AC50 in test [19] was 30.3 µM (active); in test [13], 77.9 µM (active).
For `O=S(=O)(O)OOS(=O)(=O)O`, the compound was classed as inactive in test [1], in test [2], in test [20], in test [3], in test [4] and in [6]. Further, the outcome in test [7], in [8], in test [18], in test [19], in test [10] and in test [11] was inactive. For the same compound, the outcome in [12], in test [13] and in [14] was inactive.
`CCCOC(=O)c1ccccc1C(=O)OCCC`: the compound was called inactive in test [1], in test [2], in [17], in test [3], in [4] and in test [5]. For the same compound, the result in test [6], in [7], in test [8], in test [18], in [9] and in [10] was inactive. The compound was classed as inactive in test [11], in test [12], in [13], in test [14] and in test [15].
`N#Cc1cccc(C#N)c1`: the call in test [1], in test [2], in test [20], in test [17], in test [3] and in test [4] was inactive. Further, the compound was called inactive in test [5], in test [6], in [7], in test [8], in [18] and in test [19]. Moreover, the compound was called inactive in test [10], in test [11], in [12], in test [13], in test [14] and in test [15].
Regarding `Nc1c(Cl)c(Cl)c(Cl)c(Cl)c1Cl`, the outcome in test [1], in test [20], in test [17], in test [4], in test [5] and in [6] was inactive. Moreover, the compound was classed as inactive in [7], in test [8], in [18], in test [9], in test [19] and in test [10]. Further, the compound was classed as inactive in test [11], in [12] and in [14]. The half-maximal activity concentration (AC50) in [2] is 31.4 µM (active); in test [13] it was 38.1 µM (active).
